# In paper PMC7862700, “An all-to-all approach to the identification of sequence-specific readers for epigenetic DNA modifications on cytosine”:
# Key:
# Test in all cases: DAPPL (digital affinity profiling via proximity ligation, sequencing); 10 mM Tris-HCl pH 7.5, 50 mM NaCl, 1 mM DTT, 4% glycerol, room temperature, 30 min; GST-TFs on glutathione beads, 16-mer random dsDNA library, 0.1% formaldehyde crosslink after washing; high values mean tight binding
# FLI1 = biological target: T1, FLI1 (Homo sapiens, UniProt Q01543 1-452); details: protein: recombinant; tags: N-terminal GST; dsDNA, one strand shown
# T1 sequence: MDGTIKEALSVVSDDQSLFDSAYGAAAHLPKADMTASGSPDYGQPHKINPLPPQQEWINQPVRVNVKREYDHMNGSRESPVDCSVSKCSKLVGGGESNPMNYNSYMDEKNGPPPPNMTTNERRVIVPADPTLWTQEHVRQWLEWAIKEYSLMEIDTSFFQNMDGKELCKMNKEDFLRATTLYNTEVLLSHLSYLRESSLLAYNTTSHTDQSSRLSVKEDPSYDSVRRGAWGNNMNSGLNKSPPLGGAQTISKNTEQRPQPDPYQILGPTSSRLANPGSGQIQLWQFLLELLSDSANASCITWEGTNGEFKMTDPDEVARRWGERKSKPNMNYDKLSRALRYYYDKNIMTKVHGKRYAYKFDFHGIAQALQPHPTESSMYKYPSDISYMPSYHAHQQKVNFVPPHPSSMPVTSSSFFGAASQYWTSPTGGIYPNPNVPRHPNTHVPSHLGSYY
# Method in brief: (§1)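 Each value of binding signal is a hexamer's read frequency for a factor divided by the same hexamer's frequency in the tag-only sample. Barcoded, bead-captured GST fusions of human transcription factors made in yeast were pooled with that sample and incubated with 200 nmole of a random double-stranded 16-mer DNA library in Tris/NaCl/DTT/glycerol buffer at room temperature for 30 min. Washing, 0.1% formaldehyde crosslinking, proximity ligation, PCR and Illumina NextSeq500 sequencing followed.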
# ELK1 = biological target: T2, ELK1 (Homo sapiens, UniProt P19419 1-428); details: protein: recombinant; tags: N-terminal GST; dsDNA, one strand shown
# T2 sequence: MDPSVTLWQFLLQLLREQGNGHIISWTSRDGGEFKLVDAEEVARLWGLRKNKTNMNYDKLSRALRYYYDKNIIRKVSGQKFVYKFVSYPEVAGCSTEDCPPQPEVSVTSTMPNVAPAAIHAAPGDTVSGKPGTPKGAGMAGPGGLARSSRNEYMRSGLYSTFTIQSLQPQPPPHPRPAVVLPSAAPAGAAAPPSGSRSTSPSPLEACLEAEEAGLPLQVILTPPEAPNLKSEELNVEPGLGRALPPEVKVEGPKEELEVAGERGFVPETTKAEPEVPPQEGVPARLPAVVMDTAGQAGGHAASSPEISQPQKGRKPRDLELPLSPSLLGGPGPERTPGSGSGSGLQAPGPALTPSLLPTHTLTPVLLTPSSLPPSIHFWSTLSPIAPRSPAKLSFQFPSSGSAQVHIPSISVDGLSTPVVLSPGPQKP
# Method in brief: as §1
# GABPA = biological target: T3, GABPA (Homo sapiens, UniProt Q06546 1-454); details: protein: recombinant; tags: N-terminal GST; dsDNA, one strand shown
# T3 sequence: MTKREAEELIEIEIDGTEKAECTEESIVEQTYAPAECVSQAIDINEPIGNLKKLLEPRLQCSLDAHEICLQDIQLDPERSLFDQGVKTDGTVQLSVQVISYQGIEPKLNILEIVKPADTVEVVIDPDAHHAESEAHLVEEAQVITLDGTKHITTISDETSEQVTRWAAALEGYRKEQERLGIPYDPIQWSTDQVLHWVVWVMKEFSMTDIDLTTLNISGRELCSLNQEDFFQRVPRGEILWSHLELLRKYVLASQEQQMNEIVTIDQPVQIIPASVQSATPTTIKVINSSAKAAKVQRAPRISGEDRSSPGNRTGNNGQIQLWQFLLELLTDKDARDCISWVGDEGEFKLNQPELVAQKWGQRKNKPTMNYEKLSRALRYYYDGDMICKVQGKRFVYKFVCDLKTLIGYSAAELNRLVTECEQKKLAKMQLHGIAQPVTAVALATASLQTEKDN
# Method in brief: as §1
# ERG = biological target: T4, ERG (Homo sapiens, UniProt P11308 1-479); details: protein: recombinant; tags: N-terminal GST; dsDNA, one strand shown
# T4 sequence: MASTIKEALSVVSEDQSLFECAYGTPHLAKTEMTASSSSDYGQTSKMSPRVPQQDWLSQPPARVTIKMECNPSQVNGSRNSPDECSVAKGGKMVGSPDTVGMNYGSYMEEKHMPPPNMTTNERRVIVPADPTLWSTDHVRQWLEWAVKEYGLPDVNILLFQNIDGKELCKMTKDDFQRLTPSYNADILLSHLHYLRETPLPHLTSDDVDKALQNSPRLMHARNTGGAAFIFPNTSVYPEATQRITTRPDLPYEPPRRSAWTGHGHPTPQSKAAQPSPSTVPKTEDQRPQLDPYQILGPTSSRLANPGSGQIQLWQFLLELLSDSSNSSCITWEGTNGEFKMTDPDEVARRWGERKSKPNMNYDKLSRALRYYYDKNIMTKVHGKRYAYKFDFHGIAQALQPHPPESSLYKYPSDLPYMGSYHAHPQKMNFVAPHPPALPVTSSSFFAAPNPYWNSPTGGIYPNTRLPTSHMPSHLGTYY
# Method in brief: as §1
# ELF1 = ELF1 (Homo sapiens, UniProt P32519 1-619); details: protein: recombinant; tags: N-terminal GST; dsDNA, one strand shown
# Sequence of ELF1 (P32519 whole entry): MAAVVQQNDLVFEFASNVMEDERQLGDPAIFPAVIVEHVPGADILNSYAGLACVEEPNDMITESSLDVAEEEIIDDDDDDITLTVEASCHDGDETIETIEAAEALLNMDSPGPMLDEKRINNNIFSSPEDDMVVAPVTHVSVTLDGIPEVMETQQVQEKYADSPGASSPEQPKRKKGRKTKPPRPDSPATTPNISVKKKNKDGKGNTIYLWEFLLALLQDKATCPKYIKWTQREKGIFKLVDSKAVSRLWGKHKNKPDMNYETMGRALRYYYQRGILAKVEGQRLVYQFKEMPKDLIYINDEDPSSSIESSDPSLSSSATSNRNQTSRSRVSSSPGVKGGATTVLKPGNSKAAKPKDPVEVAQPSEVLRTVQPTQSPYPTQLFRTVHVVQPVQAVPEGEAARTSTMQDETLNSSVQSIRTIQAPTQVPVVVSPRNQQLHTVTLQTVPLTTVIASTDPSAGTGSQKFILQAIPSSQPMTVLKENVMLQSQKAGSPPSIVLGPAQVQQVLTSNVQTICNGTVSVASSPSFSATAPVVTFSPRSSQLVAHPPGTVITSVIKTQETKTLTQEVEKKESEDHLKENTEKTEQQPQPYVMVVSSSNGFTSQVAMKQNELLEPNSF
# Method in brief: as §1
# EHF = biological target: T5, EHF (Homo sapiens, UniProt Q9NZC4 1-300); details: protein: recombinant; tags: N-terminal GST; dsDNA, one strand shown
# T5 sequence: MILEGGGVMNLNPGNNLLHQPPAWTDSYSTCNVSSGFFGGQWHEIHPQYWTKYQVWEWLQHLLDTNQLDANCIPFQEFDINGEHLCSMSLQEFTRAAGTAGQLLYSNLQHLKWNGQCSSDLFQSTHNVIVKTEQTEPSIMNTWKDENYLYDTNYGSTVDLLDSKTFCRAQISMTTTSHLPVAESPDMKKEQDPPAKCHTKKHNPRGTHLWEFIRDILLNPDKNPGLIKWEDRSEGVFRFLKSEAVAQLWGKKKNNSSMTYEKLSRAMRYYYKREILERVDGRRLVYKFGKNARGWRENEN
# Method in brief: as §1
# SPI1 = SPI1 (Homo sapiens, UniProt P17947 1-270); details: protein: recombinant; tags: N-terminal GST; dsDNA, one strand shown
# Method in brief: as §1
# SPIB = SPIB (Homo sapiens, UniProt Q01892 1-262); details: protein: recombinant; tags: N-terminal GST; dsDNA, one strand shown
# Sequence of SPIB (Q01892 whole entry): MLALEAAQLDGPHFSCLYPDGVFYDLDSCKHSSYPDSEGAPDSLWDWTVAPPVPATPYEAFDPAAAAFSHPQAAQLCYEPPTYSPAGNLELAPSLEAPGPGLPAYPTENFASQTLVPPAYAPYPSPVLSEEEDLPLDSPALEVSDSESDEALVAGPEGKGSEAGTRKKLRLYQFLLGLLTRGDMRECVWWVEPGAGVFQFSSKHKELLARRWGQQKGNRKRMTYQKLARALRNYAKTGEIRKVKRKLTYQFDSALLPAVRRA
# Method in brief: as §1
# ELK3 = biological target: T6, ELK3 (Homo sapiens, UniProt P41970 1-407); details: protein: recombinant; tags: N-terminal GST; dsDNA, one strand shown
# T6 sequence: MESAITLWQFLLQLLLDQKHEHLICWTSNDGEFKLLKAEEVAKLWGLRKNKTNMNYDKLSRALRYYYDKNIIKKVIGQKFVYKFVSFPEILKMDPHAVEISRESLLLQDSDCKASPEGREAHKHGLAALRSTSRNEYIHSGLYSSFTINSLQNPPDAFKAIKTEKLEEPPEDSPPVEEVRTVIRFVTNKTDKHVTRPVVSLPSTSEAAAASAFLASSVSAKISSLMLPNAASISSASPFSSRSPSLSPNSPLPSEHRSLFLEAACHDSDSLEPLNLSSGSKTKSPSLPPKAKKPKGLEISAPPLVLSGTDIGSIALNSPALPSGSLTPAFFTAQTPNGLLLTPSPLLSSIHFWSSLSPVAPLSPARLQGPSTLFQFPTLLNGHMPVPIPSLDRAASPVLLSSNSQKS
# Method in brief: as §1
# FEV = biological target: T7, FEV (Homo sapiens, UniProt Q99581 1-238); details: protein: recombinant; tags: N-terminal GST; dsDNA, one strand shown
# T7 sequence: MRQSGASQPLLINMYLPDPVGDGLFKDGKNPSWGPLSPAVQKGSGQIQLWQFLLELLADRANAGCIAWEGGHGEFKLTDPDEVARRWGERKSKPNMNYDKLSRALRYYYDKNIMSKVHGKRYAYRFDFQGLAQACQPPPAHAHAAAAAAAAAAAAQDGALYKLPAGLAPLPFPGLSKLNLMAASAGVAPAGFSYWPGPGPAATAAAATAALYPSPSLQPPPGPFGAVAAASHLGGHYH
# Method in brief: as §1
# ETV5 = ETV5 (Homo sapiens, UniProt P41161 1-510); details: protein: recombinant; tags: N-terminal GST; dsDNA, one strand shown
# Sequence of ETV5 (P41161 whole entry): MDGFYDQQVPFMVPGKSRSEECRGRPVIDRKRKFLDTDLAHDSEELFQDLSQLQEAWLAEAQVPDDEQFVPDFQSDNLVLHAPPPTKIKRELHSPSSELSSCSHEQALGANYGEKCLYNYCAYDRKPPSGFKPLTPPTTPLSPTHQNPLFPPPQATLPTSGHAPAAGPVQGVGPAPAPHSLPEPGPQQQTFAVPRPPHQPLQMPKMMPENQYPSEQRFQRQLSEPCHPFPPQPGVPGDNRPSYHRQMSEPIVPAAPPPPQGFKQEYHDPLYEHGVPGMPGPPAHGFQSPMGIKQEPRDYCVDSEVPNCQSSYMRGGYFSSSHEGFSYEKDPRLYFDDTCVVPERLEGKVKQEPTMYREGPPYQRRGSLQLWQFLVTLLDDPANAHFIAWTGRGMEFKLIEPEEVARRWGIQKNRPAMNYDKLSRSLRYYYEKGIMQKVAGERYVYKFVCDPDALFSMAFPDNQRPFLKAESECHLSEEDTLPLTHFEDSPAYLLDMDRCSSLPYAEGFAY
# Method in brief: as §1
# HSF1 = HSF1 (Homo sapiens, UniProt Q00613 1-529); details: protein: recombinant; tags: N-terminal GST; chain copies: 3; dsDNA, one strand shown
# Sequence of HSF1 (Q00613 whole entry): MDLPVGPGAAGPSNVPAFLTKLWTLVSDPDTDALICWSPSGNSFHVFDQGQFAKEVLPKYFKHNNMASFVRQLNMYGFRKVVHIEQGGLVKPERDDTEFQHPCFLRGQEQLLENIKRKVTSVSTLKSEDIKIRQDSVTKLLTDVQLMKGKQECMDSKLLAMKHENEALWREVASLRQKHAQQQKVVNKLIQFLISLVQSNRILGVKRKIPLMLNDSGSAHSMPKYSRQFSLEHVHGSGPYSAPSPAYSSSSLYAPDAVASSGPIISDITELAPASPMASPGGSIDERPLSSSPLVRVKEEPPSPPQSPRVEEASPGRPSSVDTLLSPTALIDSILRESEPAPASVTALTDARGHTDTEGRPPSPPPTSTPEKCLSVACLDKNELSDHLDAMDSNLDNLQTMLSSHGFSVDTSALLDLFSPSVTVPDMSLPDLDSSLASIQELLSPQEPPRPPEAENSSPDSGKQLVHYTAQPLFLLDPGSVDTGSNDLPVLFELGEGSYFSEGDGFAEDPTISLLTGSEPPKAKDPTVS
# Method in brief: as §1
# SPIC = biological target: T8, SPIC (Homo sapiens, UniProt Q8N5J4 1-248); details: protein: recombinant; tags: N-terminal GST; dsDNA, one strand shown
# T8 sequence: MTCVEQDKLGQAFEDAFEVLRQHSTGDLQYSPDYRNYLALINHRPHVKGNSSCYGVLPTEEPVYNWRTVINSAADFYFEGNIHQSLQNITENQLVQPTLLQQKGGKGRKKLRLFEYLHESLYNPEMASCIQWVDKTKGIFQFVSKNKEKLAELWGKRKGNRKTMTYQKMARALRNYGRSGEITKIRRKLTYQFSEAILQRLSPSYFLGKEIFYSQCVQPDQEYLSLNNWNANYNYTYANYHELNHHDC
# Method in brief: as §1
# ELF4 = ELF4 (Homo sapiens, UniProt Q99607 1-663); details: protein: recombinant; tags: N-terminal GST; dsDNA, one strand shown
# Sequence of ELF4 (Q99607 whole entry): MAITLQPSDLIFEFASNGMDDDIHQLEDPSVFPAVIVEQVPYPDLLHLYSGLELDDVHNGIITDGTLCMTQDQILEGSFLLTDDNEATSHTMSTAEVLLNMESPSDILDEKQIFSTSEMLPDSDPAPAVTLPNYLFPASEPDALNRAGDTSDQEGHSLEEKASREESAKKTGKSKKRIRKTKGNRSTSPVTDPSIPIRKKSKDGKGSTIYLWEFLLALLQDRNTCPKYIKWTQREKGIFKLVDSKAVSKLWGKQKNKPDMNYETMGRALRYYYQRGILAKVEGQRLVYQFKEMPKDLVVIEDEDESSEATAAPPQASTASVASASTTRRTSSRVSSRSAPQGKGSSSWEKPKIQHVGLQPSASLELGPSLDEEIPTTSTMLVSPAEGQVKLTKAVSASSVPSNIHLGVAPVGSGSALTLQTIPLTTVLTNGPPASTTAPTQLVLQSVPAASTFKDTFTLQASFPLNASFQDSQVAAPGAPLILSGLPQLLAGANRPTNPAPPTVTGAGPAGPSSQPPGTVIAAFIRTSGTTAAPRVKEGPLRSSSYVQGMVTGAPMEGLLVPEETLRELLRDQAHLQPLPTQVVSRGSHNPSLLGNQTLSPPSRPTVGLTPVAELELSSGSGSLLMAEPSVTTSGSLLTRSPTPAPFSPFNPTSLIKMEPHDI
# Method in brief: as §1
# ELK4 = biological target: T9, ELK4 (Homo sapiens, UniProt P28324-2 1-405); details: protein: recombinant; tags: N-terminal GST; dsDNA, one strand shown
# T9 sequence: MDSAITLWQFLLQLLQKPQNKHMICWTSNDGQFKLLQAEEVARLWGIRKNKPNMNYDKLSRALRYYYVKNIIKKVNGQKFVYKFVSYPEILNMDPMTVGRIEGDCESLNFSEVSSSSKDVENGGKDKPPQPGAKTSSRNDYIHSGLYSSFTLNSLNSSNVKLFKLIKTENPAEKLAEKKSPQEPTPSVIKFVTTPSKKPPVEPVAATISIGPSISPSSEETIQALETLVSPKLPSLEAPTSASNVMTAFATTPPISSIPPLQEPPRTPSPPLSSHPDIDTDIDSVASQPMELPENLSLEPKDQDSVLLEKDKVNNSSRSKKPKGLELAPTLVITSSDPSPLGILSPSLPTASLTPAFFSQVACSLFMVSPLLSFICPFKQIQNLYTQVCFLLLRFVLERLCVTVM
# Method in brief: as §1
# ETV2 = biological target: T10, ETV2 (Homo sapiens, UniProt O00321 1-342); details: protein: recombinant; tags: N-terminal GST; dsDNA, one strand shown
# T10 sequence: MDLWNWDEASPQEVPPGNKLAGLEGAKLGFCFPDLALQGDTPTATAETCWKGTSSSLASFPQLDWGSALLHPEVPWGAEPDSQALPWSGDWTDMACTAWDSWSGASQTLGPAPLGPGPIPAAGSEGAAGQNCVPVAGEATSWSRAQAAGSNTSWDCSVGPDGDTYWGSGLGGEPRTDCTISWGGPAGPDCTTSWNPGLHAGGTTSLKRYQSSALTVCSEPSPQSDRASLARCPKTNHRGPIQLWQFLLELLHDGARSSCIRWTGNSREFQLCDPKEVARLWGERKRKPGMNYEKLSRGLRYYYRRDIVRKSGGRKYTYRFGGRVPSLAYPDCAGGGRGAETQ
# Method in brief: as §1
# ELF3 = biological target: T11, ELF3 (Homo sapiens, UniProt P78545 1-371); details: protein: recombinant; tags: N-terminal GST; dsDNA, one strand shown
# T11 sequence: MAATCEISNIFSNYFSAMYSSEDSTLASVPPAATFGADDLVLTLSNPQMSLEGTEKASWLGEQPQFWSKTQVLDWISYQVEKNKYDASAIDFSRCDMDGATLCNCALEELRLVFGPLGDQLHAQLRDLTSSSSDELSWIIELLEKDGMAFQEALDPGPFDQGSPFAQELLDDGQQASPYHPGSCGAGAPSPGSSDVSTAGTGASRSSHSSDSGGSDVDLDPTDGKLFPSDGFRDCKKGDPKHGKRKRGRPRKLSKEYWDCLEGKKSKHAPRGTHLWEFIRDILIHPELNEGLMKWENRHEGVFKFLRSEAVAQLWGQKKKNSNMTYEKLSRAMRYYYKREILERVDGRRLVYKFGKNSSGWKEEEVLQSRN
# Method in brief: as §1
# CRX = CRX (Homo sapiens, UniProt O43186 1-299); details: protein: recombinant; tags: N-terminal GST; dsDNA, one strand shown
# Sequence of CRX (O43186 whole entry): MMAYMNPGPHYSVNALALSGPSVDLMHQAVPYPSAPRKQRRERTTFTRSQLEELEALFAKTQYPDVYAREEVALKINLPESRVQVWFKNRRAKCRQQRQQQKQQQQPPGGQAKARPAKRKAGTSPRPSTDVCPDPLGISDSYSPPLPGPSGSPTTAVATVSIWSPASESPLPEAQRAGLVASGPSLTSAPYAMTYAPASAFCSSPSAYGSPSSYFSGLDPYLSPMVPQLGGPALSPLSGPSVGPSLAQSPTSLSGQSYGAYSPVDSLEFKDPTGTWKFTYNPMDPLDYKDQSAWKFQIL
# Method in brief: as §1
# ETV1 = ETV1 (Homo sapiens, UniProt P50549 1-477); details: protein: recombinant; tags: N-terminal GST; dsDNA, one strand shown
# Sequence of ETV1 (P50549 whole entry): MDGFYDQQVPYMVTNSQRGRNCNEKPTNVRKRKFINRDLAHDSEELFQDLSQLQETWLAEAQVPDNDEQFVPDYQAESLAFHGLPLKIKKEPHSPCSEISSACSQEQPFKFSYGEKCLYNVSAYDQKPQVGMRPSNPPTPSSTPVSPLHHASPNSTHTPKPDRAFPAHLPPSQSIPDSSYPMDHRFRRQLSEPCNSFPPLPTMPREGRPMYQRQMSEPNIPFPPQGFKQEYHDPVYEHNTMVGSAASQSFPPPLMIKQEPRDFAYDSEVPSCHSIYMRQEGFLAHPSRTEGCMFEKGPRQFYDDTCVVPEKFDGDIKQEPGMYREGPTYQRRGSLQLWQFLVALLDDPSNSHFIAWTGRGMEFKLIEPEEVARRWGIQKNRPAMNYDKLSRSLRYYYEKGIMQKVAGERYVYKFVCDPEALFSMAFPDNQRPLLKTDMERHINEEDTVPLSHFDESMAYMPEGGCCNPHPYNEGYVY
# Method in brief: as §1
sequence,measurement,setting,value
TGGACT,binding signal,FLI1,"1.19 fold enrichment (6-mer frequency, TF over GST control)"
same,binding signal,ELK1,"1.27 fold enrichment (6-mer frequency, TF over GST control)"
same,binding signal,GABPA,"1.25 fold enrichment (6-mer frequency, TF over GST control)"
same,binding signal,ERG,"1.18 fold enrichment (6-mer frequency, TF over GST control)"
same,binding signal,ELF1,"1.26 fold enrichment (6-mer frequency, TF over GST control)"
same,binding signal,EHF,"1.3 fold enrichment (6-mer frequency, TF over GST control)"
same,binding signal,SPI1,"1.18 fold enrichment (6-mer frequency, TF over GST control)"
same,binding signal,SPIB,"1.41 fold enrichment (6-mer frequency, TF over GST control)"
same,binding signal,ELK3,"1.2 fold enrichment (6-mer frequency, TF over GST control)"
same,binding signal,FEV,"1.32 fold enrichment (6-mer frequency, TF over GST control)"
same,binding signal,ETV5,"1.33 fold enrichment (6-mer frequency, TF over GST control)"
same,binding signal,HSF1,"1.18 fold enrichment (6-mer frequency, TF over GST control)"
same,binding signal,SPIC,"1.31 fold enrichment (6-mer frequency, TF over GST control)"
same,binding signal,ELF4,"1.34 fold enrichment (6-mer frequency, TF over GST control)"
same,binding signal,ELK4,"1.25 fold enrichment (6-mer frequency, TF over GST control)"
same,binding signal,ETV2,"1.27 fold enrichment (6-mer frequency, TF over GST control)"
same,binding signal,ELF3,"1.19 fold enrichment (6-mer frequency, TF over GST control)"
same,binding signal,CRX,"1.06 fold enrichment (6-mer frequency, TF over GST control)"
same,binding signal,ETV1,"1.33 fold enrichment (6-mer frequency, TF over GST control)"
